PubChem BioAssay AID940 (Emory University Molecular Libraries Screening Center, 2007)
“And” between values parts separate entries of the source, which are not always exact repeats. Identical values can stand only once. About 2,200 (0.85%) of roughly 260,000 compounds were called active.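 The calls were made as follows: active = compounds whose cAMP rise, as percent of the full-agonist control response, exceeds 60; inactive = the rest.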 What follows is part of a selection rich in actives, with near analogues and random picks from the rest. Some compounds were tested as several samples or in several runs, with calls that do not always agree.

biological target: Prostaglandin E2 receptor EP2 subtype (Homo sapiens) (UniProt P43116); experiment: modulation of human EP2 prostaglandin signaling – cell-based, HTRF cAMP, PGE2 stimulation, primary screen (AID 940); conditions: EP2-expressing cells, cAMP HTRF FRET, PGE2 co-stimulation; at 25 µM; stronger effect = higher value;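 also: rat C6 glioma line stably carrying human EP2 under a CMV promoter; the protocol text gives 20 µM as final concentration; 100% = response of wells given 1 µM PGE2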
Sequence (P43116 whole entry, looked up): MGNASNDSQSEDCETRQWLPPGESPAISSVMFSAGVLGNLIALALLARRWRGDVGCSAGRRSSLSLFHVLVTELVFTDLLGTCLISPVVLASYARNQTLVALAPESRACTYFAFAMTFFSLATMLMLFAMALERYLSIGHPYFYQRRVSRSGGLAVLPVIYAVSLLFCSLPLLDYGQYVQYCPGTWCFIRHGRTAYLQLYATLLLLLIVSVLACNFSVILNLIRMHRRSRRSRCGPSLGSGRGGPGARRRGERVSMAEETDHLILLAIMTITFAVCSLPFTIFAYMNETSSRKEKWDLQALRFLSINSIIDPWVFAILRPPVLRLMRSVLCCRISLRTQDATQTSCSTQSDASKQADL

induction, 67.3% (active) and 23.3% (inactive):
Cn1c(=O)c2c(nc(SCC(=O)Nc3ccccc3N3CCCCC3)n2C)n(C)c1=O

induction, 64.2% (active) and 17.8% (inactive):
CC[C@H]1OC(=O)[C@H](C)[C@@H](O[C@H]2C[C@@](C)(OC)[C@@H](O)[C@H](C)O2)[C@H](C)[C@@H](O[C@@H]2O[C@H](C)C[C@H](N(C)C)[C@H]2O)[C@](C)(O)C[C@@H](C)[C@@H]2N[C@@H](COCCOC)O[C@H]([C@H]2C)[C@]1(C)O

induction, inactive:
CCC(C)(C)n1nnnc1CN(Cc1ccc(F)cc1)Cc1cc2cc(C)cc(C)c2[nH]c1=O 29.1%, Cc1ccc(NC(=O)c2c(NC(=O)CCC(=O)O)sc3c2CCCCC3)cc1 12.1% and -20.9%, O=c1c2ccccc2c(-c2ccccc2)nn1-c1ccccn1 11.6%, CSc1nc(O)c(C2CCCCC2)c(=O)[nH]1 -1.22%, C=CCn1c(=O)c(C(=O)Nc2cccc(C)n2)c(O)c2ccccc21 2.07%, CCc1nn(CC(=O)NC(C)c2ccccn2)c(=O)c2cc3ccsc3n12 (centres undefined) -14.5%, COc1cc(-c2nnc(SCC(=O)N3CCC(C)CC3)o2)cc(OC)c1OC -36.6%, CCOC(=O)c1c(CN2CCOCC2)nc2ccc(Cl)cc2c1-c1ccccc1 22.7%, COc1cc(C2NC(=O)NC(C)=C2C(=O)Nc2ccc(C)cc2C)ccc1O (centres undefined) 5.85%, CCc1ncc(CNC2(c3ccc(Cl)cc3)CCC2)cn1 -47%, O=C(COc1ccc(Cl)cc1)Nc1ccccc1CO -10.2%, CCOc1ccc(NC(=O)CSc2nc(C(C)C)nc3ccccc23)cc1 10.4%, CC1(C)CC2CC(C)(CN2C(=O)c2ccc(Cl)cc2)C1 (centres undefined) -5%, CCOc1ccc(OCC)c(NC(=O)CSc2ncnc3sc(C)c(C)c23)c1 40.1%, CCn1c(SCC(=O)Nc2ccc(C(=O)OC)cc2)nnc1-c1cccnc1 -7.67%, COC(=O)C1NN=C(C(=O)c2ccc(Br)cc2)C1c1cccc(Br)c1 (centres undefined) 0.95%, O=C(Cn1nc(-c2ccncc2)oc1=O)N1CCCCC1 -10.9%, COc1cc(C)c(-c2csc(NC(=O)C3(C)CCCO3)n2)cc1C (centres undefined) -62.2%, CCN(CC)CCN(Cc1cc2cccc(C)c2[nH]c1=O)C(=S)NCCOC -15.8%, COc1cc(C2NC(=O)NC(C)=C2C(=O)Nc2cc(Cl)ccc2C)cc(OC)c1OC (centres undefined) -22.7%, Cn1c(=O)sc2cc(S(=O)(=O)NC3(c4ccccc4F)CC3)ccc21 -176%, Cc1ccc2cc(C#N)c(SCC(=O)Nc3cccc(C)c3C)nc2c1 -15.3%, CC(C)(C)NC(=O)C(=O)NN=C1CCCCCCC1 27.3%, COC(=O)c1ccccc1NC(=O)CSc1nnnn1C 20.6% and 0.97%, CCOc1ccc2[nH]c(=O)c(C(c3nnnn3CCOC)N3CCN(C)CC3)cc2c1 (centres undefined) -18.3%, C=CCn1c(SC(C)C(=O)OC)nc2c1c(=O)[nH]c(=O)n2C (centres undefined) -1.3%, Cc1ccc(CN(Cc2cc3c(C)ccc(C)c3[nH]c2=O)Cc2nnnn2C2CCCC2)cc1 38.9%, COC(=O)CSc1nnc(-c2ccc3[nH]c(C)c(C)c3c2)o1 -58.2%, O=C(CCn1c(SCC(=O)c2ccccc2)nc2ccccc2c1=O)NCc1ccc(F)cc1 11.2%, CC1CCN(c2nc3c(c(=O)[nH]2)CCN(Cc2c(O)ccc4ccccc24)C3)CC1 -22.9%, COc1cccc(NC(=O)C(C#N)Cc2cccnc2)c1 (centres undefined) 2.36%, COc1ccc(OC)c(C(=O)CSc2ncnc3c2cnn3-c2ccccc2C)c1 44.3%, CCC(C)NC(=O)CSc1nc2cc3c(cc2cc1C#N)OCCO3 (centres undefined) 33.9%, COc1cc(NC(=O)CSc2ncnc3c2sc2nc4cc(C)ccc4cc23)cc(OC)c1 -7.45%, CCOc1cccc(/C(O)=C2/C(=O)C(=O)N(CCN3CCOCC3)C2c2ccc(C)o2)c1 (centres undefined) -20%, NC(=S)N/N=C/c1coc2cc(Cl)ccc2c1=O 5.33%, CCOc1ccc(/C=N/NC(N)=S)cc1 -0.15%, O=c1[nH]c2ccc(S(=O)(=O)N3CCCC(c4ccccc4)C3)cc2[nH]1 (centres undefined) -114%, O=C(Cn1nc(-c2cccnc2)oc1=O)N1CCCC1 -282%, COCC(=O)Nc1nnc(Cc2ccccc2)s1 -1.1%, COc1ccc(-c2ccc(SCC(=O)N3c4ccccc4CCc4ccccc43)nn2)cc1OC 28.9%, COc1ccc(-c2nnn(CC(=O)Nc3ccc(F)cc3F)n2)cc1OC -72%, Cc1cc(C)nc(N2CCC(C(=O)NCC(N)=O)CC2)n1 -4.46%, Cc1nc2ccccc2c(C)c1C(=O)c1ccc(F)cc1 11.7%, Cc1ccc(C2(O)CCN(Cc3cccc(OCc4ccccn4)c3)CC2)cc1 -1.87%, CC(=O)Nc1c[nH]c(=O)[nH]c1=O -5.98%, CCN(CC)C(=O)CSc1nc2ccccc2c(=O)n1-c1ccccc1 -15.6%, Cc1ccccc1N(C(=O)c1ccco1)C(C(=O)NC1CCCC1)c1ccco1 (centres undefined) 15%, c1cncc(-c2nnc3n2C2(CCCCC2)Cc2ccccc2-3)c1 16.9%, O=C(NCC1CCCO1)C(=O)Nc1cc(Cl)cc(Cl)c1 (centres undefined) -89.4%, COc1ccc(C2CC(c3cccs3)=NN2C(=O)CSc2nnc(N)s2)cc1OC (centres undefined) -1.37%, Cc1nc2nc(N)ccc2c(C)c1C -9.42%, COc1ccc(CN2CCCCC2C)cc1OC (centres undefined) 1.32%, Cc1ccc2cc(C(c3nnnn3C3CCCC3)N3CCC(C)CC3)c(=O)[nH]c2c1C (centres undefined) -2.6%, O=C(Nc1cc(Cl)cc(Cl)c1)C1CCN(C(=O)c2cccs2)CC1 -118%, O=C(Cn1nc2c3ccccc3ncn2c1=O)NCc1cccs1 4.57%, COc1ccc2[nH]cc(CCNC(=O)C3CCN(c4nc5ccccc5n4C)CC3)c2c1 -102%, CN(C)c1ccc(/C=N/N(Cc2ccccc2)c2ccccc2)cc1 23.9%, COC(=O)CSc1nnc(CSc2nc(C)cc(C)n2)n1-c1ccc(C)cc1 -20.7%, CCn1c(SCC(=O)Nc2ccc(C)cc2C)nnc1C(C)C -31.6%, COc1ccc(CNC(=O)CCSc2nc(-c3ccco3)cc(C(F)(F)F)n2)cc1OC -21.3%, COc1ccccc1N1N=C(c2cccs2)CC1c1ccccc1 (centres undefined) 38.4%, O=C(Nc1ccccc1N1CCN(c2ccccc2)CC1)c1cccc(F)c1 48.5%, CCC(=O)Oc1cccc(C(=O)Nc2ccc(-c3nnc(-c4ccco4)o3)cc2)c1 -19%, CCOC(=O)CC(=O)CSc1nc(-c2ccccc2)cc(-c2ccc(Cl)cc2)c1C#N 9.52%, CN1CCN(C(c2ccccc2Cl)c2nnnn2C2CCCCC2)CC1 (centres undefined) -13.7%, COc1cc(/C=C/C(=O)N2c3ccccc3Sc3ccc(C(F)(F)F)cc32)cc(OC)c1OC 4.97%, CCCOc1ccc(C2C(C(=O)Nc3ccccc3OC)=C(C)Nc3ncnn32)cc1 (centres undefined) 2.41%, CC(=O)c1c(-c2ccccc2)c2ccccc2[nH]c1=O 7.65%, CCc1ccccc1NC(=O)Cc1cn(C)c2ccccc12 23.9%, COc1cc2[nH]c(=O)c(C(=O)NCc3ccc4c(c3)OCO4)c(O)c2cc1OC 4.8%, Cc1nc(NCCN)c(C#N)c2c1COC(C)(C)C2 14.1%, COC(=O)[C@H]1CCc2ccccc2N1C(=O)c1ccccc1F 8.05%

induction, active:
CCOc1ccc(/C=N/NC(=O)CSc2ccccn2)cc1O 65.8%, Cc1cc(-c2cccs2)nc(-n2cccc2)n1 62.7%, O=C1Cc2ccccc2Sc2ccc(Cl)cc21 61.4%, COC(=O)C1=C(C)N(C)C(C)=C(C(=O)OC)C1c1cccc(Br)c1 66.5%, CC1=CC(C)(C)N(C(=O)CSc2nnc(-c3ccccc3)o2)c2ccc(C)cc21 61.5%, Oc1ccc(/C=N/N(Cc2ccccc2)c2ccccc2)cc1 67.5%, O=C(CSc1nc2ccccc2c(=O)n1Cc1ccco1)Nc1ccccc1Cl 67.4%, Nc1nc(Br)c2ccccc2c1-c1ccc(F)cc1 62%, C=CC1(C)CC(=O)C2(O)C(C)(O1)C(OC(C)=O)C(O)C1C(C)(C)CCC(O)C12C (centres undefined) 102%, COc1cccc(NC(=O)c2ccccc2SC)c1 61.4%, CC1(C)C2CCC1(C)C(OC(=O)c1ccc(O)cc1)C2 (centres undefined) 67.5%, CNCC(O)c1ccc(O)c(O)c1 (centres undefined) 68.4%, c1ccc(C(c2nnnn2C2CCCCC2)N2CCc3ccccc3C2)cc1 (centres undefined) 68.5%, O=c1cc(N2CCCCC2)c(-c2ccccc2)nn1Cc1cccc(F)c1 90%, CCc1cc2ccccc2nc1SCC(=O)Nc1ccccc1Br 65.9%, CCOC(=O)c1c(C2CC2)csc1NC(=O)CSCc1c(C)noc1C 75.9%, CCC(c1nnnn1C1CCCCC1)N(Cc1cccs1)Cc1cc2cc(C)cc(C)c2[nH]c1=O (centres undefined) 75.2%, CCCCCn1c(SCCC(C)C)nc2c1c(=O)[nH]c(=O)n2C 69.2%, Cc1cc(C#N)c(SCC(N)=O)nc1-c1ccc(F)cc1 65.8%
